Compounds with a hit are over-represented: about 2.4% of the library has one in this group of screens.
D2 PAM-1 – positive allosteric modulators of human D2 dopamine receptor; P14416; DiscoveRx D2 beta-arrestin cells, luminescence, 90 min; 100% = 57 uM dopamine signal; potentiation, % (no concentration beside the values); 0.23% of 360,000 active; AID 624464; in the data active = potentiation above about 50%
Target sequence (P14416 whole entry, looked up): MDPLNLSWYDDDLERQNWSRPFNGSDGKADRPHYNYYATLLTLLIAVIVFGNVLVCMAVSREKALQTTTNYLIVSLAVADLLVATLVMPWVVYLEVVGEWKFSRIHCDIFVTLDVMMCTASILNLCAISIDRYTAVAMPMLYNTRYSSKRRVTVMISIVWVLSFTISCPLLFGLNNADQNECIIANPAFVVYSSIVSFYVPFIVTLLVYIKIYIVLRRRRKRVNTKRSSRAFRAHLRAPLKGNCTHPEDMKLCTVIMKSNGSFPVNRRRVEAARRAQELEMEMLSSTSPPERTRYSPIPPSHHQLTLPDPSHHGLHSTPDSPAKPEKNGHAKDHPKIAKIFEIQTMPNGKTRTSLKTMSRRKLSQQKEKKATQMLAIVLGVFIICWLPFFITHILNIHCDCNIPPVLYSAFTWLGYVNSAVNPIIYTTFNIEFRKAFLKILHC
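D2 cells co-treated with compound plus 50 nM dopamine (EC20) for 90 min at 37 deg C to detect potentiation. Beta-arrestin recruitment was read as enzyme-fragment luminescence after 1 h at ambient temperature. Full response was set by 57 uM dopamine.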
D2 ag-1 – D2 dopamine receptor (human) agonism. activation, % at 2 µM. 0.53% of 340,000 active. P14416. HEK293 T-REx D2 cells, calcium flux agonist mode;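 active = activation over 3 SD above normal in the single-dose calcium agonist read, cut at about 30% in these data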; note: 0% is about no effect
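Agonism scored from kinetic calcium signal (1 read/sec, 180 s) following compound pin transfer, after a 10 s baseline. Cells: HEK293 Trex line expressing inducible D2 receptor coupled to calcium, dye-loaded after overnight culture at 30 C.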
D2 PAM-2 – positively modulates the human D2 dopamine receptor allosterically; 0.34% of 340,000 active; HEK293 T-REx D2, calcium flux, EC20 dopamine potentiation; AID 485347; potentiation, % at 10 µM;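 active = potentiation over 3 SD above the plate norm, cut at about 30% in these data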; note: 0% is about no effect
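Cells plated with tetracycline inducer and held overnight at 30 C; calcium dye loaded 30–90 min at room temperature; baseline taken, compound added and read 180 s; EC20 dopamine then added and read 180 s.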
D2 antag – D2 dopamine receptor (human) antagonism. 2% of 340,000 active. inhibition, % at 10 µM. HEK293 TREx D2 cells, calcium flux, dopamine EC80. AID 485344. P14416; in the data active = inhibition above about 30%; inactive = below that, where a call was filed; note: 0% is about no effect
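Inhibition of EC80 dopamine-driven calcium flux, recorded kinetically, defines activity here; cells are a tetracycline-induced HEK293 T-REx line expressing force-coupled D2.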
D2 ag-2 – agonists of human D2 dopamine receptor (beta-arrestin). activation, % (no concentration beside the values). 0.084% of 360,000 active. P14416. DiscoveRx PathHunter D2 beta-arrestin, luminescence, 90 min; 100% = 57 uM dopamine signal; in the data active = activation above about 40%
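Agonist mode: compounds alone added to overnight-plated D2 PathHunter cells for 90 min at 37 C, with 57 uM final dopamine (EC100) defining full response. Beta-arrestin recruitment detected by chemiluminescent reagent, read after 1 h at ambient temperature.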
B2AR arrestin – agonists driving beta-arrestin recruitment to human beta2-adrenergic receptor. P07550. beta-arrestin recruitment to beta2AR, cell-based reporter. Potency, µM (highest dose often 46.1 µM), inactives show top-dose activation, actives largely listed as activators. 0.02% of 330,000 active; active = well fitted activation curve with a large enough effect;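 note: potency is the fitted concentration of half-maximal effect; 0% = DMSO controls and full agonism = EC100 isoproterenol or metaproterenol; nearly all actives have a fitted effect of over 65% in size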
* hit, by the source's call; ? = inconclusive; · = no result shown.

SMILES | D2 PAM-1 | D2 ag-1 | D2 PAM-2 | D2 antag | D2 ag-2 | B2AR arrestin
O=C(Nc1ccccc1)/C(=C\c1ccc2c(c1)OCO2)NC(=O)c1ccco1 | -2.4 | -0.8 | -7.6 | 30.0* | -0.3 | -0.3%
CC1Oc2ccccc2N(CC(=O)NC2CC2)C1=O (centres undefined) | -4.1 | 1.3 | · | 32.7* | 3.1 | -0.1%
CCC(C)(C)n1nnnc1C(c1ccc(O)c(OC)c1)N1CCc2ccccc2C1 (centres undefined) | -9.6 | 0.4 | 2.5 | 35.1* | -1.2 | -0.2%
C=CCc1ccc(OCCCNCc2ccccc2)c(OC)c1 | -79.4 | 0.3 | -31.4 | 62.2* | -1.1 | -0.9%
O=C(Nc1ccccc1O)c1cc2cc(Br)ccc2oc1=O | -9.0 | -2.8 | -3.8 | -9.8 | 0.7 | -0.2%
COc1ccc(CCNC(=O)c2c(O)c3c([nH]c2=O)CCCC3)cc1OC | -4.7 | · | · | · | 0.7 | ·
OC(COCc1cccs1)CN1CCN(c2cccc(C(F)(F)F)c2)CC1 (centres undefined) | -27.7 | 1.8 | -19.4 | 50.4* | -0.2 | -1.3%
COCCn1c(N)c(C#N)c2nc3ccccc3nc21 | -3.7 | 0.6 | -5.3 | 36.0* | 1.4 | -0.5%
O=C(NCc1cccnc1)c1ccc(-c2ccccc2[N+](=O)[O-])o1 | -13.1 | -2.2 | -19.6 | 85.3* | 2.3 | -0.9%
O=C(NC(CO)C(O)c1ccc([N+](=O)[O-])cc1)C(Cl)Cl (centres undefined) | -4.8 | 2.4 | -16.2 | 51.9* | 4.2 | 0.1%
COc1ccc(C2=NS(=O)(=O)N(C)C(C(=O)Nc3ccc(OC)c(OC)c3)=C2)cc1 | -14.4 | -0.1 | -19.8 | 55.7* | -2.7 | -0.1%
O=C(Nc1cccn(Cc2ccccc2)c1=O)NC1CCCCC1 | -6.6 | 0.2 | -14.2 | 5.0 | -3.4 | -0.6%
O=C(Cc1noc2ccccc12)NNC(=S)Nc1ccccc1 | -10.1 | · | · | · | -6.5 | -0.5%
CC(C)CSc1nnc2c3ccccc3n(C)c2n1 | -10.5 | · | 1.9 | · | -8.7 | -0.2%
CCCCCCSc1ccc(-c2nc3ccc(C)cn3c2NCc2ccccc2)cc1 | -4.5 | 0.2 | -5.9 | 34.2* | -1.8 | -0.8%
O=Cc1c(Cl)nc2ccccn2c1=O | -0.5 | 0.0 | 2.4 | -7.8 | 3.2 | -0.6%
O=C(CCc1nnc2n(Cc3ccc(F)cc3)c(=O)c3ccccc3n12)NCCN1CCOCC1 | -6.9 | 0.2 | 0.5 | -26.5 | 1.4 | 0.0%
CCOC(=O)C1(Cc2ccccc2C(F)(F)F)CCN(C2CCSC2)CC1 (centres undefined) | -13.9 | 0.6 | -24.4 | 49.9* | -0.9 | -1.6%
COc1ccc(C(CNC(=O)C(C)Oc2ccc(Br)cc2)N2CCCCC2)cc1 (centres undefined) | -6.2 | 0.6 | -22.2 | 78.1* | -5.0 | 0.4%
CC1CCC(NC(=O)c2cccc(S(=O)(=O)N3CCN(C)CC3)c2)CC1 (centres undefined) | 0.8 | 1.2 | 13.6 | 0.4 | -1.4 | -0.2%
N#Cc1cccc(OCC(=O)NC(=O)NCc2ccccc2)c1 | 2.8 | 1.8 | · | 6.3 | -0.2 | 0.3%
CC(=O)c1cccc(NS(=O)(=O)c2cccc(S(=O)(=O)c3ccc(Br)cc3)c2)c1 | · | -0.7 | 1.7 | · | · | ·
O=C(NCCN1CCC(Cc2ccccc2)CC1)C1CCCN(S(=O)(=O)c2cnc[nH]2)C1 (centres undefined) | -5.4 | 14.3 | -11.8 | -23.0 | -3.5 | -1.5%
CC1CCC(NC(=O)c2ccc3nc[nH]c3c2)CC1 (centres undefined) | 3.0 | -0.1 | -6.7 | 6.5 | 1.3 | 0.3%
COc1ccc(N2CCN(C(=O)CSc3nnc4n3C(C)(C)Cc3ccccc3-4)CC2)cc1 | -0.2 | -0.6 | 18.6 | -6.0 | -1.7 | ?
CC1CCN(CC(=O)N2c3ccccc3CC2C)CC1 (centres undefined) | -7.1 | 8.6 | -3.1 | -10.2 | -1.4 | -0.3%
COc1ccc(NC(=O)C(CC(C)C)NS(=O)(=O)c2ccc3c(c2)oc(=O)n3C)cc1Cl (centres undefined) | · | · | 0.8 | · | · | ·
COc1ccc(C(=O)Nc2c3c(nn2C(C)(C)C)CS(=O)(=O)C3)cc1OC | -6.1 | 0.3 | 13.7 | 35.1* | -4.2 | 3.4%

Source: PubChem
